# According to PubChem BioAssay:
# Active and inactive are the calls of the source.
# Assays:
# [1] = system: Plasmodium falciparum Sir2 (PF13_0152, Sir2A); test: Plasmodium falciparum Sir2A binding compounds – biochemical, small-molecule microarray, 635 nm fluorescence, primary screen (AID 1098); details: fluorescence 635 nm, higher = more signal;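 note: score merges spot fluorescence intensity with its signal-to-noise ratio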
# [2] = probe aDKK1 binding to arrayed compounds – biochemical, biotinylated probe, 635/667 nm fluorescence, primary screen (AID 1099); details: small-molecule microarray, higher = more signal;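 note: score merges 667nm spot fluorescence with signal to noise across triplicate slides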
# [3] = probe aCHRDL2 binding to arrayed compounds – biochemical, biotinylated probe, 635/667 nm fluorescence, primary screen (AID 1100); details: small-molecule microarray, higher = more signal
# [4] = change in splice reporter luminescence, either direction, cell-based, HEK293, spliceosome inhibition project, primary screen (AID 1101); details: HEK293 splicing luciferase reporter, 24 h, higher = more signal, called active from +8 up or from −8 down;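 note: HEK293 cells carrying a splicing-competent luciferase reporter gene; test concentration not given here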
# [5] = target: Fibroblast growth factor 10 (Homo sapiens) (UniProt O15520); test: compounds binding fibroblast growth factor 10 – biochemical, small-molecule microarray, 635 nm fluorescence, primary screen (AID 1102); details: FGF10 binding, fluorescence 635 nm, higher = more signal
# Fibroblast growth factor 10 (Homo sapiens), sequence (O15520 whole entry, looked up): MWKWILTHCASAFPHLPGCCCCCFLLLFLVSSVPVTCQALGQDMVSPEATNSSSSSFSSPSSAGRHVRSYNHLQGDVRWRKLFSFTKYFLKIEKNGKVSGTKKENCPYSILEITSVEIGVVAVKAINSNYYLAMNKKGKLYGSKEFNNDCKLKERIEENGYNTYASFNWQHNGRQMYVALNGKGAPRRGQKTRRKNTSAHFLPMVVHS
# [6] = system: glycogen synthase kinase-3 (GSK3A per assay name; protocol says GSK3B); test: compounds binding glycogen synthase kinase-3 – biochemical, small-molecule microarray, 635 nm fluorescence, GSK3A, primary screen (AID 1103); details: fluorescence 635 nm, higher = more signal; note: the record names both GSK3A and GSK3B
# [7] = target: Epidermal growth factor receptor (Homo sapiens) (UniProt P00533); test: compounds binding epidermal growth factor receptor – biochemical, small-molecule microarray, 635 nm fluorescence, primary screen (AID 1104); details: EGFR binding, higher = more signal;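 note: score merges 667 nm emission intensity with spot signal to noise over triplicate slides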
# Epidermal growth factor receptor (Homo sapiens), sequence (P00533 whole entry, looked up): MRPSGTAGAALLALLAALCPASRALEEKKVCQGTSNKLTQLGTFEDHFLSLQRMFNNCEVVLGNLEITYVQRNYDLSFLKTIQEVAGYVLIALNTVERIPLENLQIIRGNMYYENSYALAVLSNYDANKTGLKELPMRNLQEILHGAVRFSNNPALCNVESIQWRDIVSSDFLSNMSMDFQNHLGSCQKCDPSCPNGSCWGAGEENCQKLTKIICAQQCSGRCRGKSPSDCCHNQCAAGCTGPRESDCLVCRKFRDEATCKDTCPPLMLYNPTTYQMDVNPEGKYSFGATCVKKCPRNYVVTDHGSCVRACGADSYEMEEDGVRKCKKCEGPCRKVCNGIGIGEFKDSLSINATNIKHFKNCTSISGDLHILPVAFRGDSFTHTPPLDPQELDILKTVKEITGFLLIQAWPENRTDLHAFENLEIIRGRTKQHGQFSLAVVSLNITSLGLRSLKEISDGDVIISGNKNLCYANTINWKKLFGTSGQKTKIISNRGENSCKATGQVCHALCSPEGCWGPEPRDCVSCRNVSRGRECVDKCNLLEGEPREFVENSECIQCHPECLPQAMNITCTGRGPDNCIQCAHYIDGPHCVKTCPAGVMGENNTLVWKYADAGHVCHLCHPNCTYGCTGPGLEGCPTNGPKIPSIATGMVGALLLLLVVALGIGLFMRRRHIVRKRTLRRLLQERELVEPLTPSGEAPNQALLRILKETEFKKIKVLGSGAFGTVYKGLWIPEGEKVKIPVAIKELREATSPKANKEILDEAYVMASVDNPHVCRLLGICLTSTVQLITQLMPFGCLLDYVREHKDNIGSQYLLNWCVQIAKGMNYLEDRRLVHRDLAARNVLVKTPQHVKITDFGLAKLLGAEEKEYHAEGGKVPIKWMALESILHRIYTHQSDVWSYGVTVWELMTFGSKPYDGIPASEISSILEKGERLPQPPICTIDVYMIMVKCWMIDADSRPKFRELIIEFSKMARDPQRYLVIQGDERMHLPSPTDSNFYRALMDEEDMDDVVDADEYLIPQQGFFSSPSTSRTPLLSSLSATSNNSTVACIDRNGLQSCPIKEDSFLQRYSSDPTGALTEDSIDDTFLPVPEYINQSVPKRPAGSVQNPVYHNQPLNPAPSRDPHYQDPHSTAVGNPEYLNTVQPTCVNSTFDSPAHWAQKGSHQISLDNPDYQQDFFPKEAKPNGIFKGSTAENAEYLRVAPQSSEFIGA
# [8] = target: Follistatin-related protein 3 (Homo sapiens) (UniProt O95633); test: compounds binding follistatin-related protein 3 – biochemical, small-molecule microarray, 635 nm fluorescence, primary screen (AID 1105); details: FSTL3 binding, higher = more signal;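 note: score merges emission near 667 nm and signal to noise per printed spot across three slides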
# Follistatin-related protein 3 (Homo sapiens), sequence (O95633 whole entry, looked up): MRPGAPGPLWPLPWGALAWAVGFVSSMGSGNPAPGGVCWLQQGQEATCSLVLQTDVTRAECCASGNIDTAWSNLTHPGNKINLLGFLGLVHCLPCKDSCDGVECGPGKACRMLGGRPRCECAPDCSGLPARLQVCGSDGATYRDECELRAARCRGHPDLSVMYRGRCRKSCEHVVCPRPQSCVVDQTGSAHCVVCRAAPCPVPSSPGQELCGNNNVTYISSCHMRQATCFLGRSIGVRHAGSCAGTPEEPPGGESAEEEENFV
# [9] = target: Dickkopf-related protein 1 (Homo sapiens) (UniProt O94907); test: small molecules binding DKK1 protein – biochemical, small-molecule microarray, 635 nm fluorescence scan, primary screen (AID 1106); details: higher = more signal;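 note: score merges emission near 667 nm with signal to noise over three replicate slides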
# Dickkopf-related protein 1 (Homo sapiens), sequence (O94907 whole entry, looked up): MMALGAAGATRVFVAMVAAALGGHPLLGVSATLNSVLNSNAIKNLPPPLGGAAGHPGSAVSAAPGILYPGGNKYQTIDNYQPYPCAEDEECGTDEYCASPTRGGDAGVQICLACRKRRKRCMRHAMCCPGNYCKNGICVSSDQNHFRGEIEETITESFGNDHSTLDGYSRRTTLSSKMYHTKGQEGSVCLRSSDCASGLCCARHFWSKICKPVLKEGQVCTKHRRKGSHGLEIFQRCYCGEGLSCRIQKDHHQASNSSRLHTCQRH
# [10] = system: Inhibin beta A chain (activin A); test: small molecules binding activin A – biochemical, small-molecule microarray, 635 nm fluorescence scan, primary screen (AID 1107); details: INHBA, higher = more signal;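 note: mouse activin A protein probed at 4.33 µg/mL on printed slides; score merges bound-protein fluorescence near 667 nm with spot signal-to-noise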
# [11] = system: Human papillomavirus type 1a protein E7 (residues 44-93); test: small molecules binding HPV E7 44-93 – biochemical, small-molecule microarray, residues 44-93, 635 nm fluorescence, primary screen (AID 1108); details: fluorescence 635 nm, higher = more signal;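 note: E7 fragment applied at 1 µg/mL in TBST for 1 h at 4 C; score combines spot fluorescence with its signal to noise ratio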
# [12] = hepatitis C replication reporter changes, two-sided – Huh7 cells, luciferase reporter, HCV replication inhibitor project, primary screen (AID 1109); details: Huh7 HCV replicon luciferase reporter, 48 h; higher = more signal;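 note: huh7 hepatoma cells harbouring a luciferase neomycin HCV replicon reporter; luciferase luminescence as measure of HCV replicon replication; test concentration not given here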
# [13] = target: Left-right determination factor 2 (Homo sapiens) (UniProt O00292); test: small molecules binding LEFTY2 protein – biochemical, small-molecule microarray, 635 nm fluorescence scan, primary screen (AID 1110); details: higher = more signal
# Left-right determination factor 2 (Homo sapiens), sequence (O00292 whole entry, looked up): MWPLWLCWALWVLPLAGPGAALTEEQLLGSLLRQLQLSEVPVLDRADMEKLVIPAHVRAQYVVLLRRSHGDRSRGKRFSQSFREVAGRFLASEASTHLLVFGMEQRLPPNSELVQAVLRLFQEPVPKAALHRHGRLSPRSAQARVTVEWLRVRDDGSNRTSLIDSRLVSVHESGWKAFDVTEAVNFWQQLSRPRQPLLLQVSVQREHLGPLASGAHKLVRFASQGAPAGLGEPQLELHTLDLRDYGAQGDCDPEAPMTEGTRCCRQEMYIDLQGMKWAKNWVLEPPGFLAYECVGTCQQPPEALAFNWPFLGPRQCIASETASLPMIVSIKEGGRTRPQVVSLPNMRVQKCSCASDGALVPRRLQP
# [14] = target: Calmodulin-1 (Homo sapiens) (UniProt P0DP23); test: small molecules binding calmodulin-1 with EGTA – biochemical, small-molecule microarray, Cy5-labelled CALM1, profiling panel (AID 1111); details: Cy5-CALM1 binding fluorescence, higher = more signal;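 note: labelled calmodulin applied in Tris saline Tween buffer holding calcium plus EGTA and DTT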
# [15] = target: Calmodulin-1 (Homo sapiens) (UniProt P0DP23); test: small molecules binding Ca-loaded calmodulin-1 – biochemical, small-molecule microarray, Cy5-labelled CALM1, plus calcium, artefact control for SMM control-protein annotation, profiling panel (AID 1112); details: Cy5-CALM1 binding fluorescence, higher = more signal;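 note: score merges spot fluorescence with signal to noise from triplicate slides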
# [16] = probe aWnt5a binding to arrayed compounds – biochemical, biotinylated probe, 635/667 nm fluorescence, primary screen (AID 1113); details: small-molecule microarray, higher = more signal;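 note: score merges 667 nm fluorescence intensity with signal-to-noise per printed feature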
# [17] = probe aShh binding to arrayed compounds – biochemical, biotinylated probe, 635/667 nm fluorescence, primary screen (AID 1114); details: small-molecule microarray, higher = more signal;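 note: probe is biotin-labelled aShh protein from a stem cell growth factor screen; measures binding of labelled protein to compounds printed on the slide; score merges feature fluorescence at 667 nm with signal-to-noise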
# [18] = probe aNog binding to arrayed compounds – biochemical, biotinylated probe, 635/667 nm fluorescence, primary screen (AID 1115); details: small-molecule microarray, higher = more signal;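 note: probe is biotinylated aNog protein used at 0.15 µg/mL for 1 h at 4 C; z-score combines 667 nm fluorescence of each spot with its signal to noise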
# [19] = target: Torsin-1A-interacting protein 1 (Homo sapiens) (UniProt Q5JTV8); test: compound microarray binding of lysate hLAP1 – cell lysate, small-molecule microarray, COS7 lysate, 635/667 nm fluorescence, primary screen (AID 1116); details: 635 nm fluorescence, higher = more signal
# Torsin-1A-interacting protein 1 (Homo sapiens), sequence (Q5JTV8 whole entry, looked up): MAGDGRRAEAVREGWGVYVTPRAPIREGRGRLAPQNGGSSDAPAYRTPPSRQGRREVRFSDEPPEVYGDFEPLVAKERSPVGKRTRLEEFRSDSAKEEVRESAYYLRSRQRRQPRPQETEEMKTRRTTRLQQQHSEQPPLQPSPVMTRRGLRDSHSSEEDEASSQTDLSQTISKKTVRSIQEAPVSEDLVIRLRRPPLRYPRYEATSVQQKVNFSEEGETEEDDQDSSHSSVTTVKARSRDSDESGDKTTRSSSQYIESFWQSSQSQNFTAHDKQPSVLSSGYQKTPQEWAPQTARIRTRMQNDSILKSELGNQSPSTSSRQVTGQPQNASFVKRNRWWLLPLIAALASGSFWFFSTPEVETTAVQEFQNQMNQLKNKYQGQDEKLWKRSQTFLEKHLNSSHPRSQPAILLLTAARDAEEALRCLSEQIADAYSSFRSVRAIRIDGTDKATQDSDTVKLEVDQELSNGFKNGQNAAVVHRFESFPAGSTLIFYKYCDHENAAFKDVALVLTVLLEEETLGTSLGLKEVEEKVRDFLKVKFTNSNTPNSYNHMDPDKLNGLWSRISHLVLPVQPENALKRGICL
# [20] = target: Alpha-bungarotoxin (Bungarus multicinctus) (UniProt P60615); test: compounds binding labelled alpha-BTX control protein – biochemical, small-molecule microarray, Alexa647 label, 635/667 nm fluorescence, artefact control for SMM control protein annotation, profiling panel (AID 1117); details: alpha-BTX-A647 binding fluorescence, higher = more signal
# Alpha-bungarotoxin (Bungarus multicinctus), sequence (P60615 whole entry, looked up): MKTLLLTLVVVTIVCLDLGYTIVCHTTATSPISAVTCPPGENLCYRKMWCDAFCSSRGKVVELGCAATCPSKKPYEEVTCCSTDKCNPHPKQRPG
Structure (SMILES),composite z-score [1],composite z-score [2],composite z-score [3],z-score [4],composite z-score [5],composite z-score [6],composite z-score [7],composite z-score [8],composite z-score [9],composite z-score [10],composite z-score [11],z-score [12],composite z-score [13],composite z-score [14],composite z-score [15],composite z-score [16],composite z-score [17],composite z-score [18],composite z-score [19],composite z-score [20]
CCCC=C(CCC)[C@@H](NC(=O)CCc1ccccc1)c1ccc(C(F)(F)F)cc1,1.08,0.256,0.995,-1.57 (inactive),0.527,1.28,0.0694,0.574,-0.429,0.724,1.36,-1.51,-0.203,1.58,1.03,0.451,0.93,0.555,1.11,1.23
NC(=O)[C@H]1[C@@H]2C(=O)O[C@@H](c3ccccc3)[C@@H](c3ccccc3)N2[C@@H](c2ccc(O)cc2)[C@]12C(=O)Nc1ccccc12,0.845,-0.352,0.561,-0.0764 (inactive),-1.07,-1.69,-1.15,-1.51,-1.34,-1.11,-0.0092,-0.449,-0.194,-0.408,0.517,-0.0124,-0.214,-0.0753,-0.428,-1.15
COCCOC(=O)N1C(=O)[C@@]2(c3cc(C#CCCO)ccc31)[C@H](C(N)=O)[C@H]1C(=O)O[C@H](c3ccccc3)[C@H](c3ccccc3)N1[C@@H]2c1ccc(OCCO)cc1,1.44,0.209,0.415,0.475 (inactive),1.25,1.23,0.808,1.14,0.616,0.914,1.28,-1.14,0.957,1.1,-0.351,-0.0303,0.0253,-0.371,1.46,0.787
CCOC(=O)C1=C[C@@H](C(C)(C)C)N(S(=O)(=O)c2ccc(C)cc2)[C@H]1c1cccc(Cl)c1,0.758,0.821,0.182,-0.517 (inactive),0.907,1.31,0.427,1.36,0.0675,-0.213,0.941,-2.85,0.553,1.09,0.321,0.137,0.186,-0.136,0.715,1.27
COc1ccc([Si](C)(C)[C@H]2[C@H](CC(=O)N3CCC[C@H]3CO)O[C@@]3(C(=O)N(Cc4ccc(N5CCC5=O)cc4)c4ccccc43)[C@@H]2C)cc1,1.49,-0.248,-0.567,-0.805 (inactive),1.34,1.29,0.838,1.41,0.774,-0.525,1.13,-1.88,0.794,0.865,0.0623,-0.0735,-0.0709,-0.484,1.53,1.79
O=C1OCCC=C[C@H]2OC34C=CCN(c5ccc(Cl)cc5)C(=O)[C@H]3N(CCCCCCO)C(=O)[C@@H]4C12 (stereo not given in full),1.12,-0.0366,0.499,0.189 (inactive),-0.744,-0.359,-1.23,-0.509,-0.712,-0.279,-0.344,-0.476,-1.25,-0.869,-0.593,-0.152,-0.109,0.0422,-0.307,-1.35
C=C(C(=O)CC[C@H](OC(=O)c1ccccc1-c1ccccc1C(=O)O)c1ccccc1OCCO)C(C)C,1.01,-0.175,-0.459,-0.456 (inactive),0.238,0.304,-0.388,0.176,0.273,1.16,0.649,-1.59,0.346,-0.246,-0.4,-0.0573,0.108,0.0718,1.31,1.26
CCOC(=O)C1=CC[C@@H](c2ccccc2)N(S(=O)(=O)c2ccc(C)cc2)[C@H]1c1cccc(OC)c1,0.389,0.708,0.244,-0.937 (inactive),0.425,0.897,0.197,0.549,0.135,0.949,1.09,-1.96,0.177,0.0295,0.622,0.0422,0.0898,0.266,0.854,1.3
Cc1ccccc1C(O)C1C=CC2C(=O)N(c3ccccc3)C(=O)C2N1Nc1ccc([N+](=O)[O-])cc1 (stereo not given),1.3,0.25,0.793,-0.0433 (inactive),0.597,1.29,0.217,1.19,0.0125,0.816,1.42,-0.598,0.174,1.05,0.656,-0.012,0.0684,1.63,2.03,0.625
COCCOC(=O)N1C(=O)[C@@]2(c3cc(C#CC4(O)CCCCCC4)ccc31)[C@H](c1ccc(OCCO)cc1)N1[C@H](c3ccccc3)[C@H](c3ccccc3)OC(=O)[C@H]1[C@@H]2C(=O)Nc1nc2ccccc2s1,1.41,0.722,0.208,0.268 (inactive),1.05,0.522,0.538,1.33,0.559,0.308,1.22,-2.43,0.985,1.35,0.249,-0.006,0.214,0.721,1,0.968
COc1cc(NN2C(C(O)c3ccc(I)cc3)C=CC3C(=O)N(c4ccccc4)C(=O)C32)cc(OC)c1OC (stereo not given),0.913,0.763,1.04,-0.329 (inactive),1.17,1.29,0.266,1.3,-0.305,0.946,1.46,-0.573,0.391,1.85,0.663,0.136,0.213,1.23,1.64,1.68
CC(=O)NCCCC[C@@H]1NC(=O)[C@H]2C[C@@H](C(=O)NCCCCCNC(=O)CS)[C@@H](c3cccc(OCCO)c3)N2C1=O,1.52,-0.136,0.441,-0.293 (inactive),0.349,0.552,0.39,0.397,0.607,0.469,0.0676,0.217,0.0794,0.232,0.202,-0.157,-0.147,-0.158,0.868,0.389
Cc1ccc(S[C@]2(C(=O)NC(C)C)CC(=O)N(C(C)C)[C@@H]2c2ccc(CO)cc2I)cc1,0.476,0.0345,0.706,-0.714 (inactive),-0.101,-0.498,-0.56,0.298,-0.484,0.904,0.973,-1.75,-0.485,0.198,-0.114,-0.104,0.216,-0.327,0.322,-0.174
COC(=O)[C@@]1(Cc2ccc(F)cc2)[C@H]2c3cc(C(=O)N4CCCC4)n(CC4CC4)c3C[C@H]2CN1C(=O)c1ccccc1,1.4,1.15,1.3,-0.761 (inactive),0.692,0.621,0.915,0.466,0.0587,0.789,1.39,-1.94,1.29,2.43,0.701,0.0139,0.184,1.96,1.22,1.33
COc1ccc(C#Cc2ccc3c(c2)[C@]2(C(=O)N3)[C@H](C(=O)N3CCCCCCC3)[C@H]3C(=O)O[C@H](c4ccccc4)[C@H](c4ccccc4)N3[C@@H]2c2ccc(O)cc2)cc1,1.57,1.36,0.696,-0.547 (inactive),0.684,1.16,0.427,1.2,0.608,0.85,0.871,-0.764,0.536,1.51,0.426,0.19,0.162,2.3,2.85,1.22
O=C1C[C@@](C(=O)NCc2ccccc2)(c2ccc([N+](=O)[O-])cc2)[C@@H](c2ccc(CO)cc2I)N1CC12CC3CC(CC(C3)C1)C2,1.05,-0.0517,0.214,-0.218 (inactive),1.31,0.794,0.547,1.44,0.578,-0.0204,1.39,-3.32,0.591,0.387,0.0818,-0.0529,-0.152,-0.131,0.903,1.02
C=CCN1C(=O)[C@]2(O[C@H](CCO)[C@@H]([Si](C)(C)c3ccc(OC)cc3)[C@@H]2C)c2cc(N3C(=O)COc4ccccc43)ccc21,0.529,-0.113,0.33,-3.03 (inactive),0.74,0.195,0.0364,0.4,-0.207,0.378,1.32,-5.2,0.181,0.966,0.325,-0.0134,-0.0858,0.0599,-0.0988,0.429
C=C(COC)/C(=C/C[C@H](OC(C)=O)c1cccc(OCCO)c1)c1cnc2ccccc2c1,1.38,-0.0559,0.0794,0.344 (inactive),1.51,0.965,0.771,1.58,0.83,1.75,1.4,-1.7,0.536,-0.0062,-0.892,-0.0512,-0.147,0.353,0.416,2.04
O=C1C2C=CC(C(O)c3ccco3)N(Nc3ccccc3)C2C(=O)N1c1ccccc1 (stereo not given),0.576,0.144,0.878,0.14 (inactive),-0.322,-0.678,-0.616,-0.713,-0.555,0.781,-0.335,0.305,-0.756,-0.136,0.245,-0.006,0.0121,0.181,-0.479,-0.0188
COCCOC(=O)N1C(=O)[C@@]2(c3cc(C#CC4(O)CCCCCC4)ccc31)[C@H](C(=O)N1CCN(c3ncccn3)CC1)[C@H]1C(=O)O[C@H](c3ccccc3)[C@H](c3ccccc3)N1[C@@H]2c1ccccc1OCCO,1.27,-0.0139,-0.113,-0.278 (inactive),0.864,1.29,0.906,1.29,1.32,0.521,1.37,-2.22,1.2,0.348,0.0618,-0.184,0.116,-0.263,0.334,0.684
